According to PubChem BioAssay (NCATS):
Results filed as inconclusive are left out. Unmarked numbers belong to inactive results. Calls of active or inactive are those of the source. Calls come from the whole dose curve; as a rule, active = well fitted inhibition curve with a large enough effect; inconclusive = small, poorly fitted or top-dose-only effect; inactive = no such curve, though single readings can be large or run the other way. Where a SMILES comes first, the peptide text is derived from it. [ ]: non-standard residue; d: D form. Ala(indol-2-yl) = N[C@@H](Cc1cc2ccccc2[nH]1)C(=O)O; Aib = CC(C)(N)C(=O)O

System: Zika virus NS2B-NS3 protease (unlinked complex)
Experiment: Primary screen GU Rhodamine qHTS for Zika virus inhibitors: Unlinked NS2B-NS3 protease assay (AID 1347159); note: nearly all actives have a fitted effect of over 60% in size
Conditions: Recombinant ZIKV NS2B-NS3 protease, Rhodamine110 substrate fluorescence; series mostly up to 107 µM; activity change, negative = inhibition: at the top concentration
Outline: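 Buffer 10 mM Tris-HCl pH 8.0, 0.01% Tween 20. Unlinked protease 25 nM; compound preincubation 15 min, RT, protected from light. Substrate Rhod110, 1.5 microM; ~15% conversion in 15 min.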
% is set by controls: 0 for no effect and ±100 for the full control effect; potency is the fitted concentration of half-maximal effect.

Structure (SMILES)	activity change, negative = inhibition	Potency
COC1CC(O[C@H]2CC[C@]3(C)C4CC[C@]5(C)[C@@H](C6=CC(=O)OC6)[C@@H](OC(C)=O)C[C@]5(O)C4CC[C@@H]3C2)OC(C)C1O (stereo not given in full)	-15% [at 57.1 µM]	
C[C@H]1O[C@@H](O[C@H]2CC[C@]3(C=O)C4CC[C@]5(C)[C@@H](C6=CC(=O)OC6)CC[C@]5(O)[C@@H]4CC[C@]3(O)C2)C[C@@H](O)[C@@H]1O (stereo not given in full)	14.9% [at 57.1 µM]	
CC1=CC2OC3[C@H](O)C[C@@](C)([C@]34CO4)[C@@]2(CO)[C@H](O)C1=O (stereo not given in full)	23%	
COC1CC(O[C@H]2CC[C@@]3(C)C(CCC4C3CC[C@]3(C)[C@@H](C5=CC(=O)OC5)CC[C@]43O)C2)OC(C)C1O (stereo not given in full)	0.422% [at 57.1 µM]	
CC(C)(C)[C@]1(O)C[C@@H]2OC(=O)C[C@@]23C(=O)O[C@@H]2OC(=O)[C@@H](O)[C@]213	24%	
C[C@H]1C/C=C/[C@H]2[C@@H]3O[C@]3(C)[C@@H](C)[C@H]3[C@H](Cc4ccccc4)NC(=O)[C@]32OC(=O)O/C=C/[C@@](C)(O)C1=O	-13.1% [at 57.1 µM]	
CNC(=O)c1cc(C#N)cc(C)c1NC(=O)c1cc(Br)nn1-c1ncccc1Cl	0%	
OCc1nnc2n1-c1ccc(Cl)cc1C(c1ccccc1Cl)=NC2	-14.2%	
COC1CC(O[C@H]2CC[C@]3(C=O)C4CC[C@]5(C)[C@@H](C6=CC(=O)OC6)CC[C@]5(O)[C@@H]4CC[C@@H]3C2)OC(C)C1O[C@@H]1O[C@H](CO)[C@@H](O[C@@H]2O[C@H](CO)[C@@H](O)[C@H](O)[C@H]2O)[C@H](O)[C@H]1O (stereo not given in full)	-14.2% [at 32.5 µM]	
CO[C@@H]1C[C@H](O[C@H]2CC[C@@]3(C)C(CCC4C3CC[C@]3(C)[C@@H](C5=CC(=O)OC5)[C@@H](OC(C)=O)CC43O)C2)O[C@H](C)[C@@H]1O[C@H]1O[C@H](CO[C@@H]2O[C@H](CO)[C@@H](O)[C@H](O)[C@H]2O)[C@@H](O)[C@H](O)[C@H]1O (stereo not given in full)	-1.32% [at 32.5 µM]	
CC(=O)O[C@@H]1[C@@H](O)[C@H]2O[C@@H]3C=C(C)[C@@H](O)C[C@]3(CO)[C@]1(C)[C@]21CO1	20.4%	
CO[C@H]1C[C@H](O[C@H]2CC[C@@]3(C)C(=CCC4C3CC[C@]3(C)[C@@H](C5=CC(=O)OC5)CC[C@]43O)C2)O[C@@H](C)[C@@H]1O[C@@H]1O[C@H](CO[C@@H]2O[C@H](CO)[C@@H](O)[C@H](O)[C@H]2O)[C@@H](O)[C@H](O)[C@H]1O (stereo not given in full)	5.9% [at 32.5 µM]	
C=C1[C@@H](C)[C@H]2[C@H](Cc3ccccc3)NC(=O)[C@]23[C@H](OC(C)=O)/C=C/[C@](C)(O)C(=O)[C@@H](C)C/C=C/[C@H]3[C@@H]1O	10.9%	
c1cncc(OC[C@@H]2CCN2)c1	77.7%	
CC(=O)OC[C@]12C[C@H](OC(=O)CC(C)C)C(C)=C[C@H]1O[C@@H]1[C@H](O)C[C@@]2(C)[C@]12CO2	-22.5% [at 57.1 µM]	
CNc1ccc2oc(C[C@H]3O[C@@]4(CC[C@H]3C)O[C@H](C(C)C(=O)c3ccc[nH]3)[C@H](C)C[C@H]4C)nc2c1C(=O)O (stereo not given in full)		11.2 µM (active)
C[N@@+]1(CC2CC2)CC[C@]23c4c5ccc(O)c4O[C@H]2C(=O)CC[C@@]3(O)[C@H]1C5	1.77%	
COc1ccc2c3c([nH]c2c1)C(C=C(C)C)N1C(=O)C2CCCN2C(=O)C1C3 (stereo not given)	11.9%	
CC(=O)OC[C@]12C[C@H](OC(=O)CC(C)C)C(C)=C[C@H]1O[C@@H]1[C@H](O)[C@@H](O)[C@@]2(C)[C@]12CO2	-3.51% [at 57.1 µM]	
CC(C)(NC(=O)[C@@H](N)Cc1ccc(O)cc1)C(=O)N[C@@H](Cc1cc2ccccc2[nH]1)C(=O)N[C@@H](Cc1ccccc1)C(=O)O (H-Y[Aib][Ala(indol-2-yl)]F-OH)	11.5% [at 19.1 µM]	
C[C@]12CC[C@H](O)C[C@H]1CC[C@@H]1[C@@H]2[C@H](O)C(=O)[C@]2(C)[C@@H](c3ccc(=O)oc3)CC[C@]12O	23.8%	
CC[C@H]1C2CC3[C@@H]4N(C)c5ccccc5[C@]45C[C@@H]([C@H]2[C@H]5O)N3[C@@H]1O	4%	
CC(=O)OC[C@]12C[C@H](OC(=O)CC(C)C)C(C)=C[C@H]1O[C@@H]1[C@H](O)[C@@H](OC(C)=O)[C@@]2(C)[C@@]12CO2	13.5% [at 57.1 µM]	
CC1=C[C@H]2O[C@@H]3C[C@H]4OC(=O)/C=C/C=C/C(=O)OCC/C(C)=C/C(=O)OC[C@@]2(CC1)[C@]4(C)[C@]31CO1	9.99% [at 57.1 µM]	
CC[C@@]1(O)C(=O)OCc2c1cc1n(c2=O)Cc2cc3c(OC)cccc3nc2-1	-21.7%	
